# Experimental data published in PubChem BioAssay AID1850 (Southern Research Specialized Biocontainment Screening …, 2009).
# Several values for one entry are separate records, joined by “and”; a condition that tells them apart may be missing. Equal values may be shown once. Hit rate of the full screen: of about 310,000 compounds, about 1,000 (0.32%) were called active. Not all results are given here. Entries with a potency or affinity are not part of this list. Unmarked numbers belong to inactive results. How the calls were made is not given here.
# Experiment: Inhibition of PhoP regulon, Salmonella typhi GFP reporter cells, confirmation, 4 h (AID 1850);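 further: 0% = induced wells with vehicle and 100% = uninduced wells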
# Settings: Salmonella Typhi PhoP-promoter GFP reporter, fluorescence, at 50 µM, hits give high values
row,Structure (SMILES),inhibition
1,CN(C)CCCN(C(=O)c1ccco1)c1nc2c(F)cc(F)cc2s1,1.38%
2,CCn1cc(C(=O)O)c(=O)c2cc(F)c(N3CCN(C(=S)NC(=O)c4ccccc4Cl)CC3)cc21,11.6%
3,CCn1cc(C(=O)O)c(=O)c2cc(F)c(N3CCN(C(=S)NC(=O)c4ccccc4Br)CC3)cc21,-18.1%
4,Cc1cc(S(=O)(=O)Nc2ccc(C(=O)N3CCN(c4ccccc4O)CC3)cc2)ccc1F,-8.67%
5,COc1ccc(Cn2cc(F)c(=O)n(C)c2=O)cc1[N+](=O)[O-],4.35%
6,Cc1ccc(S(=O)(=O)N2CCCC(C(=O)NCC3COCCO3)C2)cc1 (stereo unspecified),-3.93%
7,COc1cc([N+](=O)[O-])cc(/C=N\NC(=O)C2COc3ccccc3O2)c1O (stereo unspecified),16.3%
8,O=C(N/N=C\c1ccc(O)c([N+](=O)[O-])c1)C1COc2ccccc2O1 (stereo unspecified),1.19%
9,O=C(N/N=C/c1cccc([N+](=O)[O-])c1)C1COc2ccccc2O1 (stereo unspecified),-0.57%
10,O=C(N/N=C\c1ccc(-c2ccccc2[N+](=O)[O-])o1)C1COc2ccccc2O1 (stereo unspecified),6.46%
11,CCOC(=O)C1(Cc2ccccc2C(F)(F)F)CCN(Cc2ccon2)CC1,-14.2%
12,O=C(Cn1cnc(S(=O)(=O)N2CCCC2)c1)Nc1cccc(Br)c1,-2.76%
13,O=C(Nn1cnnc1)c1ccccc1-c1ccccc1,9.02%
14,COc1cccc(-c2ccc3nnc(SCC(=O)N4CCCC4)n3n2)c1,1.13%
15,CCN1C(=O)NC(c2ccc(Cl)cc2)C2=C1CCCC2=O (stereo unspecified),-16.4%
16,O=C(CN1CCCC1)N1CCCC(c2ccc(F)cc2)c2ccc(F)cc21 (stereo unspecified),-12.7%
17,OCCN1CCN(CC(O)COC(c2ccc(F)cc2)c2ccc(F)cc2)CC1 (stereo unspecified),-5.69%
18,N/C(CC(=O)Nc1ccc(F)c(Cl)c1)=N\OC(=O)c1cccs1,-6.75%
19,CC(=O)Cc1nsc(Nc2ccc(C)cc2)n1,0.05%
20,COC(=O)c1cc(-c2cccc([N+](=O)[O-])c2)c2c(=O)n(C)c(=O)n(C)c2n1,0.74%
21,CC1CCC(C(C)C)C(OC(=O)Cn2c(-c3ccc(Br)cc3)[n+](C)c3ccccc32)C1 (stereo unspecified),-12.1%
22,CC1CCC(C(C)C)C(OC(=O)Cn2c(-c3ccc(F)cc3)[n+](C)c3ccccc32)C1 (stereo unspecified),9.13%
23,CC1CCC(C(C)C)C(OC(=O)COC(=O)c2ccccc2N)C1 (stereo unspecified),-3.26%

row,Structure (SMILES),inhibition
1,CC1CCC(C(C)C)C(OC(=O)COC(=O)c2ccc(N)cc2)C1 (stereo unspecified),-3.86%
2,CC1CCC(C(C)C)C(OC(=O)Cn2c(-c3ccccc3)[n+](C)c3ccccc32)C1 (stereo unspecified),7.04% and -8.34%
3,CC1CCC(C(C)C)C(OC(=O)CSc2nccc(=O)[nH]2)C1 (stereo unspecified),-9.72%
4,CCOC(=O)c1cnc2ccc(OC)cc2c1NCCN1CCOCC1,-3.63%
5,COc1ccc(OC)c(NC(=O)c2nnn(CC(=O)Nc3ccc4c(c3)OCO4)c2N)c1,-17.1%
6,CN(C(=O)C1CCN(S(=O)(=O)c2cccs2)CC1)C1CCCCC1,-11.4%
7,Cc1ccc[n+](Cc2ccc([N+](=O)[O-])cc2)c1,-2.48%
8,CC(=O)Nc1ccc(OCCC[n+]2ccccc2)cc1,-5.56%
9,CCC(C)(C)c1ccc(OCCCC[n+]2ccc(C)cc2)c(C(C)(C)CC)c1,6.7%
10,CCCCOc1ccc(CCN)cc1Cl,-8.19%
11,CCC(C)(C)c1ccc(OCCCC[n+]2cccc(C)c2C)c(C(C)(C)CC)c1,9.55%
12,CCCCCc1ccc(OCCCC[n+]2ccc(C)cc2)c(CCCCC)c1,-3.58%
13,CC(=O)Nc1ccc(OCCC[n+]2cccc(C(=O)[O-])c2)cc1,5.76%
14,Cc1cc(=O)oc2cc(OCCCC[n+]3ccccc3)ccc12,-6.05%
15,COc1ccc(N(C(C)C(=O)N/N=C/c2ccc(OCC(C)C)cc2)S(C)(=O)=O)cc1 (stereo unspecified),-7.5%
16,O=c1[nH]c(=O)n(C2CCCCCC2)c(O)c1C=NCc1cccnc1,0.08%
17,Cn1nc(CC(=O)Nc2ncc(Br)s2)c2ccccc2c1=O,-7.27%
18,COc1ccc(S(=O)(=O)N2CCCC(C(=O)NC3CC3)C2)cc1Cl (stereo unspecified),4.9%
19,CC1CCCN(C2=NC(=O)/C(=C/c3cn(-c4ccccc4)nc3-c3cccc(S(=O)(=O)N(C)C)c3)S2)C1 (stereo unspecified),-7.62%
20,Cc1cc(Br)c(NC(=O)COC(=O)CSc2nnc(-c3ccc(Cl)cc3)o2)c(Br)c1,6%
21,Cc1ccc(S(=O)(=O)NCCC(=O)Nc2ccc(Cl)c(Cl)c2)cc1,-0.17%
22,COCc1cc(=O)n2[nH]c(N)nc2n1,6.29%
23,CCOC(=O)[C@@H]1[C@H]2COc3cc(OC)ccc3[C@@H]2N2C(=O)N(c3ccc(C)cc3)C(=O)[C@]12C,-2.59%

row,Structure (SMILES),inhibition
1,CCn1c(/C=C/N(C)c2ccccc2)[n+](CC)c2ccc(Cl)cc21,20.2%
2,CC[n+]1c(/C=C/N(C)c2ccccc2)sc2ccc(Cl)cc21,-2.8%
3,Cc1ccc(SCC(=O)NCCSC(C)(C)C)cc1,-5.44%
4,CC(=O)Nc1ccc(S(=O)(=O)NCCCc2ccccc2)cc1,-4.81%
5,Cc1ccc2sc(N(CCCN(C)C)C(=O)c3nc4ccccc4s3)nc2c1C,11.1%
6,Cc1ccc2nc(N(CCCN(C)C)C(=O)c3ccc(Br)s3)sc2c1,4.27%
7,CSc1ccc(CNC(C)C(O)c2ccccc2)cc1 (stereo unspecified),20.7%
8,CC(NCc1ccccc1Cl)C(O)c1ccccc1 (stereo unspecified),3.04%
9,CC(NCc1ccc(Cl)cc1Cl)C(O)c1ccccc1 (stereo unspecified),-10%
10,CC(NCc1ccc(Cl)cc1)C(O)c1ccccc1 (stereo unspecified),32.7%
11,CCOc1ccc(-c2nc(CSCC(=O)NC3CC3)c(C)o2)cc1,5.51%
12,O=C(Nc1cc(Cl)ccc1-n1cncn1)c1ccc(F)c(S(=O)(=O)N2CCOCC2)c1,6.99%
13,CC(C)c1ccc(NC(=S)N2CCN(Cc3ccccc3)CC2)cc1,14.4%
14,COc1ccc(CNc2nc3ccccc3n2CCN2CCOCC2)cc1,14.4%
15,COc1ccc(CC(=O)N2CCC(Nc3nc4ccccc4n3Cc3ccc(F)cc3)CC2)cc1,8.15%
16,CC(C)=C(NC(=O)c1ccccc1Br)C(=O)NCCc1nc2ccccc2[nH]1,3.02%
17,Cc1ccccc1Nc1nc(Nc2ccccc2C)nc(SC2=NCCS2)n1,5.86%
18,CCCCNC(=S)NCC(c1ccccc1)c1c[nH]c2ccccc12 (stereo unspecified),0.6%
19,OC(CNCC(c1ccc(Cl)cc1Cl)c1c[nH]c2ccccc12)c1ccccc1 (stereo unspecified),-5.36%
20,O=C(O)CCN1C(=O)c2ccc(NC(=O)C(c3ccccc3)c3ccccc3)cc2C1=O,3.59%
21,Cn1c(=O)c2c(ncn2CC(=O)Nc2nc(-c3ccccc3Cl)cs2)n(C)c1=O,21.1%
22,CCc1ccc2nc3nc(C)cc(C)c3c(N)c2c1,-15%
23,Cc1cc(C)c2c(N)c3cccc(C)c3nc2n1,-7.17%

row,Structure (SMILES),inhibition
1,CC(=O)c1ccc(NC(=O)CSc2nc(N)c3cc4c(nc3n2)CCCC4)cc1,-7.23%
2,Cc1cc(C)c(OCC(=O)OCC(=O)NCCC2=CCCCC2)c(C)c1,1.39%
3,CC12CN3CCN(C1)CC(C)(C3)C2=NN,6.55%
4,O=c1c2ccccc2nc(N/N=C/c2ccc(O)cc2)n1O,10.2%
5,NC(=S)N/N=C/c1c(O)ccc2ccccc12,-1.9%
6,Oc1ccc2ccccc2c1/C=N/Nc1ccccc1,-3.44%
7,O=C(N/N=C\c1c(O)ccc2ccccc12)c1ccc(O)cc1,-4.79%
8,Cc1ccccc1/C=N/Nc1nc2ccccc2c(=O)n1O,-20.3%
9,Cc1ccc(C(=O)N/N=C/c2c(O)ccc3ccccc23)cn1,-2.29%
10,CC(C)(C)C(=O)Nc1ccnn1C1CCN(C(=O)c2ccc(Cl)cc2F)CC1,-1.83%
11,Cc1cc(OCc2nc(-c3cccnc3)no2)c(C)cc1Br,-4.41%
12,O=C1[C@@H]2Cc3c([nH]c4ccccc34)C(c3cccc(Br)c3)N2C(=O)CN1C1CCN(Cc2ccccc2)CC1 (stereo partly specified),0.55%
13,CCOc1cc(C(=O)Nc2ccccc2N2CCOCC2)ccc1OCC(=O)N1CCCCC1,-2.04%
14,CC1Oc2cc3c(-c4c(O)cc(O)c5c(O)c6c(cc45)OC(C)C(C)C6=O)c(O)cc(O)c3c(O)c2C(=O)C1C (stereo unspecified),15.3%
15,C[C@@H]1Cc2c(O)c(O)cc(O)c2C(=O)O1,6.45%
16,Cc1cnc(C(=O)NC2CC(C)(C)Cc3c2cnn3-c2cccc(F)c2)cn1 (stereo unspecified),-5.99%
17,NC(=O)c1ccc(SCC(=O)OCC(=O)NCc2ccco2)c([N+](=O)[O-])c1,-1.63%
18,Nc1nc(N)nc(-c2cccc(Cl)c2Cl)n1,-6.05%
19,Nc1nnc(-c2ccccc2)c(-c2ccccc2)n1,-9.89%
20,CC(=O)N1CCN(S(=O)(=O)c2cccc(C(=O)Nc3ccccc3N3CCCC3)c2)CC1,-2.62%
21,O=C(O)[C@H](Cc1ccccc1)NC(=O)N1CCOCC1,-2.76%
22,O=C(CCNC(=O)c1ccc(Br)cc1)NCc1cccnc1,-2.13%
